Screens deposited in PubChem BioAssay by National Center for Advancing Translational Sciences (NCATS).
Shiga inhibitor: inhibitors of Shiga toxin in Vero cells; inhibition, % at 38.7 µM; Vero cells, Shiga toxin protein synthesis inhibition reporter; AID 2315; 290,000 compounds, 9.2% hits; in the data active means inhibition mostly above about 28%, no sharp cut-off; inactive means mostly below about 43%; further: 0% is about no effect
Tb PYK inh: T. brucei pyruvate kinase inhibition; 410,000 compounds, 0.12% hits; AID 624173; Q57TT1; Potency, µM (top dose mostly 76.8 µM), for inactives: top-dose activity, negative = inhibition, usual class: inhibitors; TbPYK enzyme, Kinase-Glo Plus ATP luminescence, 45 min; further: potency means the concentration at half of the fitted maximal effect; on the % scale 0 is the no-effect control and ±100 the full control effect; nearly all actives have a fitted effect of over 50% in size
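Quantitative HTS: titrated library compounds versus trypanosomal pyruvate kinase in TEA buffer (pH 7.2) containing KCl, MgCl2, BSA and Tween-20. Reactions were initiated with ADP, 130 uM final. Kinase-Glo Plus luminescence was read after 45 min at RT.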
Cycloheximide cs: counter-screen hit for Shiga toxin inhibitors, cycloheximide; cell reporter, cycloheximide protein synthesis inhibition counterscreen; max response, %; 300,000 compounds, 12% hits; in the data active means max response mostly above about 13%, no sharp cut-off; inactive means mostly below about 14%; further: read at 38.3 µM for the half of the compounds with a filed dose; 0% is about no effect
RE007 growth inh: less growth of the S. pombe RE007 Vpr strain; S. pombe RE007 Vpr strain, BacTiter-Glo ATP luminescence, 24 h; Potency, µM (titrated, usually from 92.2 µM), inactives show top-dose activity change, negative = less growth, actives largely listed as inhibitors; 360,000 compounds, 0.21% hits; AID 651644; active means well fitted falling curve with a large enough effect; inconclusive means small, poorly fitted or top-dose-only effect; inactive means no such curve, though single readings can be large or run the other way; further: potency means the concentration at half of the fitted maximal effect; on the % scale 0 is the no-effect control and ±100 the full control effect; nearly all actives have a fitted effect of over 50% in size
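Fission yeast RE007 carrying one integrated HIV-1 vpr copy, seeded at OD 0.01 in PMG+AL medium with 23 nL pinned compound. Grown 24 h at 30 degrees; viability read by BacTiter-Glo luminescence after 5 min.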
LmPK inhibitor: inhibitors of Leishmania mexicana pyruvate kinase; 290,000 compounds, 0.37% hits; Potency, µM (top dose mostly 57.5 µM), inactives show at the highest dose activity change, negative = inhibition, most hits filed as inhibitors; Q27686; purified LmPK, Kinase-Glo ATP luminescence, 1 h; further: potency means the concentration at half of the fitted maximal effect; on the % scale 0 is the no-effect control and ±100 the full control effect
Target sequence (Q27686 whole entry, looked up): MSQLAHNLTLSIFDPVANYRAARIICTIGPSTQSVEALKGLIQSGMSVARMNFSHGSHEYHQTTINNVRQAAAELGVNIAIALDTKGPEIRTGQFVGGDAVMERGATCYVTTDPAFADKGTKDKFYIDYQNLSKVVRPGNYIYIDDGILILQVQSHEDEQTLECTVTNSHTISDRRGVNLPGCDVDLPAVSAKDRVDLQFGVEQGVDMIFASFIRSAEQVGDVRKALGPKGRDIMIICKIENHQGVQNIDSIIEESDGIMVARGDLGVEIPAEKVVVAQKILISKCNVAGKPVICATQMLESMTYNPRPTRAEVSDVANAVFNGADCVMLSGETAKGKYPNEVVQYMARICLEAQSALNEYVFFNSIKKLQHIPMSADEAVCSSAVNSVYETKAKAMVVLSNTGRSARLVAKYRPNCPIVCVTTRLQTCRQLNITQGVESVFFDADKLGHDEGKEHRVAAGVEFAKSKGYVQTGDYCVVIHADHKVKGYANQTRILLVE
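Screened at intermediate enzyme activity to detect both inhibitors and activators: LmPK at 0.1 nM, with a 0.5 nM enzyme column as activation reference. PEP 0.5 mM, ADP 0.1 mM; ATP detected by luminescence after 1 h.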
Giardia FBPA inh: blocks Giardia fructose-bisphosphate aldolase activity | A8B2U2 | Potency, µM (series often up to 59.6 µM), for the others: top-dose activity, negative = inhibition, hits mostly inhibitors | 290,000 compounds, 0.71% hits | purified Giardia FBPA; further: potency means the concentration at half of the fitted maximal effect; on the % scale 0 is the no-effect control and ±100 the full control effect; nearly all actives have a fitted effect of over 55% in size
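40 nM FBPA preincubated 10 min at RT with compound (up to 57.5 uM final), then substrate plus GAPDH/TPI/NAD/arsenate coupling and diaphorase/resazurin added. Fluorescence read after 20 min at RT, 525/598 nm.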
Starred values were filed as active, the others as inactive; i = inactive; ? = inconclusive; nt = not tested or not shown; [ ] = dose if it differs, or a comment. Shown is part of a subset that was picked to be rich in hits. Unless noted, the call rests on the fitted dose curve; in most records, active means well fitted curve in the direction sought with a large enough effect; inconclusive means small, poorly fitted or top-dose-only effect, or another doubt; inactive means no such curve, though single readings can be large; an effect the other way counts as inactive or inconclusive.

SMILES	Shiga inhibitor	Tb PYK inh	Cycloheximide cs	RE007 growth inh	LmPK inhibitor	Giardia FBPA inh
COc1cc(/C=C/C2=NNC(=O)CC2)cc(OC)c1OC	12	0%	-1	7%	0%	4%
COc1ccc(-c2csc(N(Cc3ccco3)C(=O)c3cccs3)n2)cc1	57*	0%	22*	37%	0%	-4%
COc1ccc(-c2onc(C)c2C)cc1S(=O)(=O)Nc1cc(Cl)ccc1C	nt	-11%	nt	nt	nt	nt
CC(C)S(=O)(=O)c1oc(-c2cccs2)nc1S(=O)(=O)c1ccc(F)cc1	nt	-4%	nt	nt	nt	nt
O=C(Nc1nc2ccc(S(=O)(=O)N3CCCC3)cc2s1)c1cccs1	-2	-26%	2	1%	?	6%
C[C@@H](O)CNC(C)(C)CC(=O)N[C@@H]1CCc2ccccc2N(Cc2ccc(-c3ccccc3-c3nn[nH]n3)cc2)C1=O	12	nt	4	nt	nt	-5%
Cc1cccc(C(=O)Nc2cccc(S(=O)(=O)NCc3ccco3)c2)c1	nt	-14%	nt	-1%	nt	nt
NC(=O)C1CCN(C(=O)CSc2nc3ccccc3[nH]2)CC1	-6	3%	10	5%	6%	1%
Cc1ccc(C(=O)OCC(=O)c2ccccc2)cc1	48*	-3%	23*	3%	-7%	-9%
Cc1nnc2sc(SCC(=O)Nc3cccc(Cl)c3)nn2c1=O	4	-2%	5	3%	8%	-4%
COC(=O)N(C)c1nc2ccccc2s1	65	-5%	36*	?	-7%	-1%
N#C/C(=C\Nc1ccc(Cl)cc1)S(=O)(=O)c1ccccn1	5	2%	-2	1%	8%	-1%
CCOC(=O)/C(C#N)=C\c1ccc(CC)s1	102*	4%	80*	-30%	-3%	0%
O=[N+]([O-])c1ccc(Sc2ncc3ccccn23)nc1	17	-2%	-3	25%	6%	-1%
C/C(=N\NC(=O)c1ccccc1)c1ccc(-n2ccnc2)cc1	60*	-2%	37*	-2%	4%	2%
O=C(c1cc(COc2ccc(F)cc2Cl)on1)N1CCN(C2CCCC2)CC1	19	1%	-3	2%	1%	0%
COc1ccc2c(c1)c1c(c(=O)n(-c3ccc(F)c(Cl)c3)c(=O)n1Cc1ccccc1F)n2C	nt	0%	nt	nt	nt	nt
COc1ccc(/C=N/N2C(=O)c3ccccc3C2=O)cc1	33*	7%	18	15%	-20%	7%
COc1cccc2cc(C(=O)NCc3ccccn3)c(=O)oc12	38	3%	23*	22%	-1%	-1%
CCSc1nc2c(cnn2-c2ccccc2)c(=O)n1N	50*	-10%	46*	-12%	-14%	-3%
COc1ccc(-c2nc(SCc3cc(=O)c4cc(C)ccc4[nH]3)n[nH]2)cc1	nt	-8%	nt	nt	nt	nt
CN(Cc1ccccc1)C(=O)c1ccc(NC(=O)C2=CSCCO2)cc1	44*	-5%	48*	12%	-4%	nt
O=C(/C=C/c1ccc2c(c1)OCO2)NCc1ccco1	33	0%	25*	9%	-5%	-8%
CC(=O)Nc1cccc(C(=O)OCC(=O)NC(C)c2ccc(F)cc2)c1 (configuration not stated)	20	5%	-2	-8%	0%	3%
CCOc1cc(C(=O)Nc2nnc(C)s2)cc(OCC)c1OCC	7	0%	2	8%	4%	1%
SMILES	Shiga inhibitor	Tb PYK inh	Cycloheximide cs	RE007 growth inh	LmPK inhibitor	Giardia FBPA inh
CN(C)CCCN(C(=O)c1ccc2c(c1)CCCC2)c1nc2cc3c(cc2s1)OCO3	-11	0%	-3	1%	4%	-22%
COc1ccccc1C(=O)NC(=S)Nc1ccccc1N1CCCC1	31	nt	28*	nt	-16%	nt
CCN(c1ccc(NC(=O)c2ccc(Cl)nc2)cc1)C(C)C	38*	5%	24*	-5%	-5%	-9%
COC(=O)C(C)NC(=O)c1ccc(C(C)(C)C)cc1 (configuration not stated)	77*	-10%	31*	15%	-5%	-5%
O=C(NCc1ccc2c(c1)OCO2)C1COc2ccccc2O1 (configuration not stated)	34*	0%	13	?	4%	0%
COc1cc(/C=N/NC(=O)Cc2ccccc2)cc([N+](=O)[O-])c1O	-11	3%	-2	-3%	2%	-13%
Cc1cc2c(s1)c1cnn(Cc3cccc(Cn4ncc5c6sc(C)cc6n(C)c5c4=O)c3F)c(=O)c1n2C	-1	nt	-4	nt	nt	nt
O=C(CCCN1C(=O)/C(=C/c2ccccc2)SC1=S)Nc1cccc(O)c1	21*	-4%	12	-6%	0%	-7%
O=C(NC1CC1)C1CCN(S(=O)(=O)c2ccc(Cl)c([N+](=O)[O-])c2)CC1	nt	0%	nt	0%	nt	nt
O=C(CCn1c(=O)oc2ccccc21)N1CCC2(CC1)OCCO2	19	16µM*	14*	0%	6%	0%
CC1(C)OC(c2ccccc2)=C/C(=C/C=Nc2ccccc2)O1	35*	-6%	16*	4%	-4%	-8%
C(=NNc1ccc2ccccc2n1)c1ccccn1	nt	-16%	nt	28µM*	nt	nt
O=C(CSc1ncccn1)N1CCc2ccccc2C1	28	-11%	14*	12%	-4%	-4%
Cc1ccc(C)c(N2CCN(S(=O)(=O)c3cc(C(=O)Nc4ccc(Oc5ccccc5)cc4)ccc3F)CC2)c1	nt	3%	nt	nt	nt	nt
COc1cc(NC(=O)c2cc(C)nc3c2c(C)nn3-c2ccccc2Cl)cc(OC)c1	nt	-1%	nt	nt	nt	nt
Cc1ccccc1/C=N/NC(=O)c1cccnc1	23	2%	9.1*	2%	-1%	10%
Cc1ccc2nc(-c3cccs3)c(Nc3c(C)cccc3C)n2c1	nt	-3%	nt	nt	nt	nt
O=C(NCc1nc2ccccc2[nH]1)c1ccc(Cl)c(S(=O)(=O)N2CCCC2)c1	32	-12%	14*	-16%	2%	1%
Cc1cc(NC(=O)c2cccc(C(=O)Nc3cc(C)on3)n2)no1	12	0%	-6	31%	1%	-10%
Cc1ccc2c(c1)=C(c1sc(N(C)c3ccc(O)cc3)nc1O)C(=O)N=2	6	4%	3	17%	3%	-4%
CCN(C(=O)CSc1ncccc1C(=O)Oc1cccc([N+](=O)[O-])c1)c1cccc(C)c1	-2	-3%	-4	nt	2%	0%
CC(=O)NCc1nc2cccnc2n1Cc1ccccc1	nt	-7%	nt	nt	nt	nt
CCOC(=O)c1[nH]c(=S)n(-c2ccccc2)c1C(=O)OCC	nt	2.5µM*	nt	-4%	nt	nt
O=C1C(=C(I)I)c2ccccc2-c2ccccc21	nt	-31%	nt	14µM*	nt	nt
Nc1nc(CSc2ccccc2)nc(N2CCCCC2)n1	138*	-2%	51*	12%	-1%	0%
c1ccc2[nH]c(NN=C3CCCCCC3)nc2c1	110*	-3%	44*	-3%	?	0%
